Compound activity deposited in PubChem BioAssay by National Center for Advancing Translational Sciences (NCATS).
TDP1 cell noCPT: qHTS for Inhibitors of human tyrosyl-DNA phosphodiesterase 1 (TDP1): qHTS in cells in absence of CPT; DT40 Tdp1-/- hTDP1 cells, no CPT, ATP luminescence, 48 h; Potency, µM (series often up to 46.2 µM), without a hit: at the highest dose activity change, negative = growth inhibition, most hits filed as inhibitors; 420,000 tested, 15% active; also: potency is read from the fitted curve at half-maximal effect; nearly all actives have a fitted effect of over 55% in size
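Chicken DT40 Tdp1-/- cells stably complemented with human TDP1 were seeded at 400 cells/well with DMSO in place of 20 nM camptothecin. After compound pinning, cells grew at least 48 hr at 37 °C; viability read by CellTiter-Glo luminescence.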
IL-1B inflam inh: inflammasome signaling inhibition, IL-1 beta readout; 360,000 tested, 4.7% active; THP-1 LPS/ATP IL-1B secretion, AlphaLISA, 16 h; hits give low values; AID 743279; activity change, % at 57.5 µM; in the data active = activity change below about -50%; inconclusive = mostly about -30% to -49%
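Secreted IL-1B measured by AlphaLISA bead assay after 16 h compound exposure of THP-1 cells; compounds (final up to 57.5 uM) added 1 h before LPS (250 ng/mL) and ATP (1.25 mM) stimulation; lower signal means less secretion.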
LDHA block: inhibitors of human lactate dehydrogenase A. P00338. purified LDHA, NADH/diaphorase-resazurin fluorescence; hits give low values. activity change, % (values are at about 110 or 230 µM). 480,000 tested, 0.15% active. AID 1347041; in the data active = activity change below about -30%; inconclusive = mostly about -25% to -30%;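 also: plate controls were DMSO wells for no effect and wells without enzyme for full effect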
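LDH5 2 nM; NADH 0.06 mM, pyruvate 0.2 mM; 200 mM Tris pH 7.4, EDTA, Tween-20; 5 min RT. Detection: diaphorase 0.133 mg/mL + resazurin 37 µM, fluorescence ex540/em590 at 0 and 20 min; normalized to enzyme-free and DMSO wells.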
TDP1 cell CPT: growth inhibition of DT40 Tdp1-/-;hTDP1 cells with camptothecin (screen for TDP1 inhibitors) | chicken DT40 Tdp1-/-;hTDP1 cells + 20 nM CPT, ATP luminescence, 48 h | Potency, µM (titrated, usually from 46.2 µM), inactives show at the top dose activity change, negative = growth inhibition, hits mostly inhibitors | 420,000 tested, 12% active; also: potency is read from the fitted curve at half-maximal effect; nearly all actives have a fitted effect of over 55% in size
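Chicken DT40 Tdp1-/- cells complemented with human TDP1, 400 cells/well, exposed to compounds plus 20 nM camptothecin for at least 48 h at 37 C; viability read as ATP content by CellTiter-Glo luminescence.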
RORg inh: ROR gamma (mouse) transcription inhibition; P51450; Drosophila S2 Gal4-RORgamma UAS-luciferase reporter, 20 h; Potency, µM (top dose mostly 53.6 µM), for inactives: at the top dose activity change, negative = inhibition, actives largely listed as inhibitors; 310,000 tested, 5.4% active; AID 2551; also: potency is read from the fitted curve at half-maximal effect; nearly all actives have a fitted effect of over 60% in size
Target sequence (P51450 whole entry, looked up, the tested form may be a part): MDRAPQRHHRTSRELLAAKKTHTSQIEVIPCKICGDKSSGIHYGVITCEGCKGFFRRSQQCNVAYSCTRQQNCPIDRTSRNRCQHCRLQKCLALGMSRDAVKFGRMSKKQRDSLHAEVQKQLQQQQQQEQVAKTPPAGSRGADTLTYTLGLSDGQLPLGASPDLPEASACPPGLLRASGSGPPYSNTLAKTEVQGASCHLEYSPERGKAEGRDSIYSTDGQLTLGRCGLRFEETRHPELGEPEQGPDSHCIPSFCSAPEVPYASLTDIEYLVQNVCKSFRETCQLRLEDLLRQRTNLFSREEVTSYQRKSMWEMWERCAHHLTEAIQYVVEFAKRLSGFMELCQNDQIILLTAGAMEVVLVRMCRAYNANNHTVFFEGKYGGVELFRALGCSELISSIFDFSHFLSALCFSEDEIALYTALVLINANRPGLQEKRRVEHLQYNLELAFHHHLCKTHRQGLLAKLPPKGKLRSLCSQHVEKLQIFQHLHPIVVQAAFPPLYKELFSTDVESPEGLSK
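Stable Schneider cell line, Gal4 DNA-binding domain fused to ROR gamma, UAS-luciferase. Cmpd 1 hr RT → CuSO4 700 uM final → 20 hr RT → luciferase reagent 10 min → luminescence.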
VP16 counter: inhibits Gal4-VP16 luciferase reporter, ROR gamma counter-screen; AID 2546; Drosophila S2 Gal4-VP16 UAS-luciferase, luminescence, 20 h; Potency, µM (top dose mostly 53.6 µM), for the others: at the top dose activity, negative = inhibition, hits mostly inhibitors; 310,000 tested, 3.5% active;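 also: Gal4-VP16 expression switched on by copper sulfate through the metallothionein promoter; potency is read from the fitted curve at half-maximal effect; nearly all actives have a fitted effect of over 50% in size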
The depositor's hits bear a star; ? = inconclusive; / = no result given; ! = not active in a repeat; [ ] = dose if it differs, or a comment. Rows were chosen to be rich in hits. Some 18% of all compounds tested hit in one or more screens of this group. Unless noted, calls follow the shape of the dose curve; as a rule, active = well fitted curve in the direction sought with a large enough effect; inconclusive = small, poorly fitted or top-dose-only effect, or another doubt; inactive = no such curve, though single readings can be large; an effect the other way counts as inactive or inconclusive. Unless noted, % is scaled to controls: 0 for no effect and ±100 for the full control effect.

SMILES	TDP1 cell noCPT	IL-1B inflam inh	LDHA block	TDP1 cell CPT	RORg inh	VP16 counter
Cc1ccc(C)c(C(NC(=O)C2CCCCC2)c2cccnc2)c1 (stereo unspecified)	/	/	1.7	/	/	/
CCC(=O)N1CCN(c2oc(/C=C/c3ccccc3Cl)nc2C#N)CC1	/	/	1.3	/	/	/
COc1ccc(CC(=O)Nc2ccccc2-c2ccccc2)cc1OC	20.6µM*	-28.1	3.7	16.4µM*	26.9%	-28.8%
Cc1ccc(C)c(N2CN(Cc3ccco3)CNC2=S)c1	7.5%	-3.3	-3.9	-0.4%	6.31µM*	10µM*
O=C(c1ccc(OC2CCN(Cc3ccccc3C(F)(F)F)CC2)cc1)N1CCCCC1	?	-84.7*	-3.2	?	43.7%	?
COc1cc(NC(=O)c2cnc(N)s2)cc(C(=O)Nc2cccc(C(F)(F)F)c2)c1	18.4µM*	55.7	-3.8	?	1.0%	5.1%
COc1ccc(N(C(=O)c2ccc(Br)o2)C2C=CS(=O)(=O)C2)c(OC)c1 (stereo unspecified)	18.4µM*	9.4	-4.3	?	2.4%	4.8%
O=C(Cc1ccccc1Cl)Nc1cccc(S(=O)(=O)N2CCCCCC2)c1	-5.7%	-51.9*	-6.2	-6.9%	/	/
CCN1CCN(C(c2ccccc2OC)c2nnnn2C2CCCCC2)CC1 (stereo unspecified)	-22.5%	-2.1	-2.7	4.3%	22.4%	-0.2%
Cc1cc(C2=NNC(=NCc3ccccc3)SC2)c(C)n1-c1c(C)n(C)n(-c2ccccc2)c1=O	?	-9.9	1.4	-13.5%	25.2%	4.5%
O=C(c1ccc2[nH]ccc2c1)N1CCOc2ccc(CN3CCN(c4ccccn4)CC3)cc2C1	?	/	/	-4.0%[9.04 µM]	/	/
COc1ccccc1CN(C)CC(=O)Nc1cccc(S(=O)(=O)N2CCCC2)c1	23.1µM*	-15.5	-13.4	?	/	/
Cc1cc(C)c(C#N)c(SCc2ccc([N+](=O)[O-])cc2)n1	22.6%	-10.1	-7.0	0.9%	3.6%	21.0%
COc1ccc(CCNC(=O)CCc2cc(OC)c(OC)c(OC)c2)cc1	-28.3%	-1.5	-3.8	-21.4%	6.1%	0.8%
CCn1cc(CNC(=O)c2cc(-c3ccc(C)cc3)nc3c(C)cccc23)cn1	/	/	-1.1	/	/	/
COc1ccc(NS(=O)(=O)c2ccc(C(=O)N3CCC(C)CC3)cc2)cc1	?	-2.2	-0.2	23.1µM*	/	/
CC(C)CC(C)N(C)C(=O)NCc1cccc(N(C)C)c1 (stereo unspecified)	/	/	12.4	/	/	/
Cc1ccc(N2C(=O)CC(Sc3nc(C)cc(C)n3)C2=O)cc1 (stereo unspecified)	8.2µM*	43.0	-8.2	7.31µM*	?	-22.6%
Cc1cccc(-n2c(CCn3nc(C)c([N+](=O)[O-])c3C)n[nH]c2=S)c1	-12.2%	3.2	4.0	-8.0%	12.6µM*	-10.9%
CNC(=O)c1ccc(/C=C/C(=O)c2ccccc2C)cc1	/	/	-6.9	/	/	/
CCCCCC(=O)N1CCN(CCNc2cc(=O)oc3ccccc23)CC1	/	/	-0.3	/	/	/
Fc1ccccc1-c1ccc(/C=N/Nc2nc3ccccc3[nH]2)o1	?	0.0	-1.3	?	3.16µM*	3.55µM*
NC(=O)c1ccccc1NC(=O)c1ccc2ccccc2n1	/	/	-0.9	/	/	/
Cc1nnc(SCC(=O)Nc2nsc(-c3ccc(C(C)(C)C)cc3)n2)s1	-18.8%	0.9	-15.1	-11.0%	?	-13.1%
Cc1nn(-c2ccccc2)c2c1C(c1ccc([N+](=O)[O-])cc1)N1C(=N2)C(=O)Nc2ccccc21 (stereo unspecified)	14.6µM*	-75.3*	-11.5	?	?	-18.2%
SMILES	TDP1 cell noCPT	IL-1B inflam inh	LDHA block	TDP1 cell CPT	RORg inh	VP16 counter
CCOC(=O)c1ccccc1NC(=O)c1nc2nccc(C)n2n1	18.4µM*	-12.1	-4.2	?	-1.2%	-8.6%
O=C(CCN1CCN(C/C=C/c2ccccc2)CC1)Nc1ccccc1	?	-15.4	-3.2	-26.2%	1.0%	0.0%
CN=c1scc(-c2cccs2)n1/N=C/c1ccc(O)c(O)c1O	5.8µM*	-1.6	42.4	11.6µM*	1.12µM*	1.41µM*
COc1ccccc1/C=N/NC(=O)c1ccc2c(c1)OCO2	0.8%	2.0	0.9	-0.6%	?	-15.3%
O=C(N/N=C/c1cn(-c2ccccc2)nc1-c1ccc2c(c1)OCCO2)c1ccncc1	-28.8%	-2.0	-5.9	-12.0%	2.24µM*	5.01µM*
CN1C(=O)C(O)(CC(=O)c2ccccc2O)c2cc(Br)ccc21 (stereo unspecified)	5.8µM*	49.6	2.8	5.17µM*	-2.1%	-2.7%
CCN(CC)CCNC(=O)c1ccsc1	/	/	1.6	/	/	/
Cc1ccc(C2=Nc3ccc(Br)cc3C(c3ccncc3)=NN2)cc1	-28.3%	-148.8*	0.1	?	42.9%	-9.9%
c1ccc(COc2ccc(CNCc3cccnc3)cc2)cc1	?	-63.1*	-7.5	-16.6%	-1.5%	16.2%
CCCCC(CC)CNC(=O)CCC(=O)NCC(CC)CCCC (stereo unspecified)	/	/	6.5	/	/	/
c1ccc2c[n+](Cc3cccc4ccccc34)ccc2c1	/	/	3.7	/	/	/
Clc1cc(-c2ccccc2)nc(-c2ccccc2)n1	-21.3%	-51.6*	0.8	?	/	/
COc1cccc(-c2cn3c(n2)sc2cc(C(=O)NCCc4ccccc4)ccc23)c1	7.31µM*	/	3.7	7.31µM*	/	/
Cc1ccc(Cc2c(-c3ccccc3)nc3cc(C)ccn23)cc1	18.4µM*	19.6	2.3	16.4µM*	/	/
COc1ccc(-c2cc(C(=O)NCCC(=O)N3CCCC3)c3ccccc3n2)cc1OC	/	/	12.4	/	/	/
OCC1(CO)CCCC12COC(c1ccccc1)OC2 (stereo unspecified)	/	/	-7.7	/	/	/
COc1cc(/C=N/NC(=O)CCn2cnc(-c3ccccc3)c2-c2ccccc2)ccc1O	18.4µM*	-13.8	-5.4	?	?	?
CCN(CC)Cc1ccc(CNC(=O)c2ccc(Br)cc2F)cc1	/	/	2.0	/	/	/
CN(C)Cc1ccc(F)cc1Sc1ccc(Cl)cc1Cl	?	-13.8	4.9	?	-1.0%	-18.2%
COc1ccc(/C=C/C(=O)Nc2ccc(OC)nc2)cc1	?	?	1.3	-1.1%	2.3%	0.2%
c1ccc(C(c2ccccc2)c2noc(CN3CCN(CC4CC4)CC3)n2)cc1	?	-19.3	-1.2	14.6µM*	5.8%	-7.1%
